Screening data: PubChem, several laboratories
SARS 3CLpro inh = SARS-CoV 3CLpro protease inhibition. P0C6X7. recombinant SARS-CoV 3CLpro, quenched FRET peptide cleavage. inhibition, % at 6 µM. hit rate 0.14% among 290,000. AID 1706; in the data active = inhibition above about 12%
Bead autofluor = compound fluorescence in toxin protease inhibitor counterscreen; fluorescence intensity (test concentration not listed); compound autofluorescence counterscreen, microsphere flow cytometry; hits give high values; hit rate 3.1% among 360,000; AID 624483; in the data active = fluorescence intensity above about 16000; inconclusive = no clear call, values can overlap the other calls
Anthrax LF prot = inhibitors of Bacillus anthracis lethal factor protease | inhibition, % at 10 µM | AID 588501 | P15917 | multiplex microsphere protease cleavage assay, LF | hit rate 0.12% among 360,000; also: plate controls were buffer without enzyme for full effect and enzyme alone for no effect
Target sequence (P15917 whole entry, looked up): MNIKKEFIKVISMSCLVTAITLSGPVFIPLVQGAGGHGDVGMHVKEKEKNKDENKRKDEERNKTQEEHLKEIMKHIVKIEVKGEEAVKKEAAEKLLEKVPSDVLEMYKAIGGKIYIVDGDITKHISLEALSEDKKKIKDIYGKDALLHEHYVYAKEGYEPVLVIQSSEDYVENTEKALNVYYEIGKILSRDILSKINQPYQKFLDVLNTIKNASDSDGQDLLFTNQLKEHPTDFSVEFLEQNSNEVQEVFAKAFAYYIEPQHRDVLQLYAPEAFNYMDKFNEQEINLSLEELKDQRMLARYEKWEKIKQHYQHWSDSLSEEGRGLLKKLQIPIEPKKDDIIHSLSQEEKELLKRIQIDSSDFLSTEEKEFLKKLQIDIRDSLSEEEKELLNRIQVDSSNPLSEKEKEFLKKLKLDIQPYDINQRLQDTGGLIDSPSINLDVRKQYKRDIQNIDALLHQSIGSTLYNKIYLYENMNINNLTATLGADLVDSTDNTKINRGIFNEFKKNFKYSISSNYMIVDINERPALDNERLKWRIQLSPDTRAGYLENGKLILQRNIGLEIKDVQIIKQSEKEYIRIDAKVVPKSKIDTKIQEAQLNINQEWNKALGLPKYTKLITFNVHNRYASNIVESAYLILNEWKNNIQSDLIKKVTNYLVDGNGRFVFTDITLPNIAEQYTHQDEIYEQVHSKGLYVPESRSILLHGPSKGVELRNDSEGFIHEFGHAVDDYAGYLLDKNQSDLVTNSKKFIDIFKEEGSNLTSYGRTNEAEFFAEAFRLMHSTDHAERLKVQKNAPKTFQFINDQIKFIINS
BoNT-A LC inh2 = inhibitors of Botulinum neurotoxin A light chain protease; hit rate 0.17% among 360,000; AID 588499; inhibition, % at 10 µM; multiplex microsphere protease substrate cleavage, flow cytometry; also: plate controls were buffer without enzyme for full effect and enzyme alone for no effect
BoNT-F LC inh = BoNT F light chain protease inhibition. inhibition, % at 10 µM. AID 588497. hit rate 0.22% among 360,000. Multiplex microsphere protease cleavage assay, flow cytometry; in the data active = inhibition above about 35%, passing the limit was not always enough; inconclusive = no clear call, values can overlap the other calls; also: plate controls were buffer without enzyme for full effect and enzyme alone for no effect
An asterisk follows results filed as active. Shown are actives, neighbours in structure and some others; about 3.5% of the full set was active somewhere. Rule as the data show it, unless noted: active = inhibition above about 30%; inconclusive = no clear call, values can overlap the other calls; inactive = below that.

What do the screens show for `S=c1[nH]nc(C2CCCCC2)n1/N=C/c1ccc(Br)s1`?
SARS 3CLpro inh: 5; Bead autofluor: 10813; Anthrax LF prot: -19; BoNT-A LC inh2: inconclusive; BoNT-F LC inh: 39*

How did Cc1ccccc1OCCCCCNCCO do in these assays?
SARS 3CLpro inh: -6; Bead autofluor: 11071; Anthrax LF prot: -2; BoNT-A LC inh2: 0; BoNT-F LC inh: -12

What do the screens show for `COc1ccc(CCNC(=O)CSCc2ccc(C)cc2)cc1OC`?
SARS 3CLpro inh: 2; Bead autofluor: 2741; Anthrax LF prot: 0; BoNT-A LC inh2: 0; BoNT-F LC inh: -3

Results for CN(C(=O)COc1ccc(Oc2ccccc2)cc1)C1CCS(=O)(=O)C1 (centres undefined) ?
SARS 3CLpro inh: 2; Bead autofluor: 5586; Anthrax LF prot: -6; BoNT-A LC inh2: 0; BoNT-F LC inh: -5

Results for O=C(Nc1ccc(-c2nc3ccccc3o2)cc1)C1CCCO1 (centres undefined) ?
SARS 3CLpro inh: -6; Bead autofluor: 19183*; Anthrax LF prot: 1; BoNT-A LC inh2: 2; BoNT-F LC inh: 3

How did Cc1ccnc2nc(C(=O)Nc3nnc(-c4ccc(Cl)cc4)o3)nn12 do in these assays?
SARS 3CLpro inh: 1; Bead autofluor: 4572; Anthrax LF prot: -3; BoNT-A LC inh2: -1; BoNT-F LC inh: -6

Results for C=CCN(CC=C)CCOc1ccccc1 ?
SARS 3CLpro inh: 1; Bead autofluor: 2740; Anthrax LF prot: 2; BoNT-A LC inh2: -1; BoNT-F LC inh: -2

Results for C=CCN(c1ccc(C(=O)Nc2ccc3c(c2)OCO3)cc1)S(C)(=O)=O ?
SARS 3CLpro inh: 3; Bead autofluor: 4692; Anthrax LF prot: 3; BoNT-A LC inh2: 0; BoNT-F LC inh: 2

Results for C=CCONC(=O)c1cc(OCC(F)(F)F)ccc1OCC(F)(F)F ?
SARS 3CLpro inh: -2; Bead autofluor: 24141*; Anthrax LF prot: -2; BoNT-A LC inh2: -3; BoNT-F LC inh: -3

How did CN(Cc1ccco1)C(=O)CN1C(=O)NC2(CCCCC2)C1=O do in these assays?
Bead autofluor: 3466; Anthrax LF prot: -3; BoNT-A LC inh2: 0; BoNT-F LC inh: -14

Results for COCCCn1c(SCC(=O)NCc2ccco2)nc2sc3c(c2c1=O)CCC3 ?
SARS 3CLpro inh: 8; Bead autofluor: 19443*; Anthrax LF prot: -2; BoNT-A LC inh2: 2; BoNT-F LC inh: 4

How did O=C(Nc1ccn(Cc2ccccc2F)n1)c1ccc(COc2ccccc2Cl)cc1 do in these assays?
SARS 3CLpro inh: 7; Bead autofluor: 19484*; Anthrax LF prot: -3; BoNT-A LC inh2: 1; BoNT-F LC inh: -2

What do the screens show for `COc1nc(C)cc(C)c1S(=O)(=O)c1ccccc1C`?
SARS 3CLpro inh: 3; Bead autofluor: 4615; Anthrax LF prot: -7; BoNT-A LC inh2: 0; BoNT-F LC inh: inconclusive

What do the screens show for `CCOc1cc(CN2CCSCC2)ccc1O`?
SARS 3CLpro inh: 1; Bead autofluor: 16487*; Anthrax LF prot: -3; BoNT-A LC inh2: -2; BoNT-F LC inh: -4

What do the screens show for `Clc1cccc(-c2nc(NCc3cccnc3)c3ccccc3n2)c1`?
SARS 3CLpro inh: -3; Bead autofluor: 17205*; Anthrax LF prot: -14; BoNT-A LC inh2: 14; BoNT-F LC inh: 14

Results for C=CCSc1ncccc1C(=O)O ?
SARS 3CLpro inh: -1; Bead autofluor: 23263*; Anthrax LF prot: -3; BoNT-A LC inh2: -3; BoNT-F LC inh: -5

Results for COC(=O)C1=NN(c2ccc(C)cc2)C2(S1)SC(C(C)=O)=C(C)N2c1ccccc1 (centres undefined) ?
SARS 3CLpro inh: 0; Bead autofluor: 23648*; Anthrax LF prot: -5; BoNT-A LC inh2: -3; BoNT-F LC inh: -7

What do the screens show for `Cc1cccc(C(=O)NNC(=O)c2cccc(C)c2)c1`?
SARS 3CLpro inh: 5; Bead autofluor: 1825; Anthrax LF prot: 0; BoNT-A LC inh2: 0; BoNT-F LC inh: -5

How did C=CCn1cc(C(=O)NCCCOCC)c(=O)c2cc(S(=O)(=O)N(CC)CC)ccc21 do in these assays?
SARS 3CLpro inh: -3; Bead autofluor: 23558*; Anthrax LF prot: 0; BoNT-A LC inh2: 0; BoNT-F LC inh: 2

Results for Cc1c(-c2nc(N)nc(Nc3ccccc3F)n2)oc2ccccc12 ?
SARS 3CLpro inh: 7; Bead autofluor: 24893*; Anthrax LF prot: -4; BoNT-A LC inh2: -3; BoNT-F LC inh: -3
